PLK1 PBD inh = PLK1 (human) polo-box domain binding inhibition; Potency, µM, most hits filed as inhibitors; AID 720504; Plk1 PBD binding of FITC phosphopeptide, fluorescence polarization; actives 2.8% (n = 360,000); further: series mostly up to about 57 µM; nearly all actives have a fitted effect of over 65% in size
G9a inh = inhibitors of human histone lysine methyltransferase G9a | Q96KQ7 | G9a H3K9 monomethylation, AlphaScreen, 2 h | actives 8.8% (n = 350,000) | Potency, µM (highest dose often 102 µM), most hits filed as inhibitors; further: nearly all actives have a fitted effect of over 75% in size
Target sequence (Q96KQ7 913-1193 limits assumed): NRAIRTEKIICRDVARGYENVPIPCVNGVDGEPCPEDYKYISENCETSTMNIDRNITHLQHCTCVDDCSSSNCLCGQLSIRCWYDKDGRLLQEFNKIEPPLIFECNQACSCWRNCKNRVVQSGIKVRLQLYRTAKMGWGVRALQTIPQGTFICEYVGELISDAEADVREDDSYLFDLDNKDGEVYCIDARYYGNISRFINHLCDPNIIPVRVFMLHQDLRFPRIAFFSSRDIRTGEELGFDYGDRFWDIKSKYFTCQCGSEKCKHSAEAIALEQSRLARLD
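AlphaScreen detection with an anti-monomethyl H3K9 antibody quantified product after a 2 h room-temperature reaction containing 500 nM biotinylated H3K9 peptide, 20 µM SAM and 20 nM enzyme, which had been preincubated 15 min with compound.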
MmCpn inh = M. maripaludis TRiC chaperonin inhibition; purified Mm-Cpn ATPase, ADP Transcreener TR-FRET; Potency, µM (top dose mostly 76.9 µM), hits mostly inhibitors; actives 0.031% (n = 330,000); further: nearly all actives have a fitted effect of over 80% in size
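Purified archaeal Mm-CPN (25nM final) preincubated 10 min at 37degC with compound, then 10uM ATP for 30 min at 37degC; ADP measured by HTRF Transcreener TR-FRET; buffer 30 mM TRIS pH 7.4, 100mM KCl, 5mM MgCl2, 1mM DTT.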
VDR inhibitor = inhibitors of human vitamin D receptor. VDR-SRC2-3 peptide fluorescence polarization, 2 h. actives 0.93% (n = 400,000). Potency, µM, hits mostly inhibitors
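Fluorescence polarization assay measuring small-molecule disruption of VDR binding to the coregulator peptide SRC2-3. Compounds were pin-transferred (23 nl) into the reagent mix and incubated 2 h at room temperature before reading.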
Sfp PPTase inh = inhibitors of Bacillus subtilis Sfp phosphopantetheinyl transferase | Biochemical Sfp PPTase activity, qHTS | Potency, µM, actives largely listed as inhibitors | AID 1490 | actives 3.5% (n = 310,000);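 further: the enzyme is Sfp with the accession as filed and its product quenches rhodamine fluorescence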
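Buffer: 50 mM Hepes-Na pH 7.6, 10 mM MgCl2, 0.01% Nonidet P-40, 0.01% BSA. Enzyme 15 nM, pre-exposed to compound 15 min; substrates then added and fluorescence change tracked over 30 min.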
CCT modulator = modulators of cytosolic chaperonin (CCT/TRiC) activity; actives 0.3% (n = 360,000); activity change, % (concentration not given with the values), hits read low; purified chaperonin ATPase assay, HTRF ADP detection, 30 min; in the data active means activity change below about -30%
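ATPase activity: ADP formed was measured by HTRF Transcreener (665/615 nm ratio) after 30 min at 37 deg C with 10 uM ATP. Compounds screened at one 76 uM concentration against 40 or 20 nM TRiC in Tris pH 7.4/KCl/MgCl2/DTT buffer.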
Numbers stand for hits; ! = not confirmed by another sample; [ ] = remark or other dose. Most compounds without a hit are left out; they make up all but 10% or so of the library. Unless noted, the call rests on the fitted dose curve; in most records, active means well fitted curve in the direction sought with a large enough effect; inconclusive means small, poorly fitted or top-dose-only effect, or another doubt; inactive means no such curve, though single readings can be large; an effect the other way counts as inactive or inconclusive.

`CC(=O)Sc1nc(-c2ccccc2)[nH]c1S(=O)(=O)c1ccc(C)cc1` gave PLK1 PBD inh 3µM, G9a inh 2.2µM, MmCpn inh inactive, VDR inhibitor inconclusive, Sfp PPTase inh 2.5µM and CCT modulator inactive.
`O=C(O)c1cc(-c2ccco2)nn1-c1ccc(Cl)cc1` gave PLK1 PBD inh inconclusive, G9a inh 10µM, MmCpn inh inactive, VDR inhibitor inconclusive, Sfp PPTase inh 16µM and CCT modulator inactive.
CCOn1c(=O)c(=O)n(OCc2ccccc2)c2ccccc21 was read as PLK1 PBD inh inactive, G9a inh inactive, MmCpn inh inactive, VDR inhibitor inactive, Sfp PPTase inh inactive and CCT modulator inactive.
`CSCCC(NS(=O)(=O)c1ccc2c(c1)oc(=O)n2C)C(=O)N1CCN(c2cc(Cl)ccc2C)CC1` (configuration not stated) gave G9a inh inactive and VDR inhibitor inactive.
COC(=O)[C@@]1(Cc2ccc(OC)cc2)[C@H]2c3cc(C(=O)N4CCCC4)n(CCc4c[nH]c5cc(F)ccc45)c3C[C@H]2CN1C(=O)c1ccccc1 was read as Sfp PPTase inh inactive.
For COC(=O)Nc1sc2c(c1C(=O)N1CCOCC1)CCC(C)C2 (configuration not stated) the results were PLK1 PBD inh 26.7µM, G9a inh inconclusive, MmCpn inh inactive, VDR inhibitor inconclusive, Sfp PPTase inh inconclusive and CCT modulator inactive.
`O=[N+]([O-])c1ccc(Sc2nnnn2-c2ccccc2)c(Cl)c1` gave PLK1 PBD inh inactive, G9a inh 50µM, MmCpn inh inactive, VDR inhibitor inactive, Sfp PPTase inh inactive and CCT modulator inactive.
Screening COc1ccc(Nc2oc(-c3cccs3)nc2C#N)cc1 returned PLK1 PBD inh inactive, G9a inh inactive, MmCpn inh inactive, VDR inhibitor inactive, Sfp PPTase inh inconclusive and CCT modulator -36.6.
For Cc1ccc(NC(=O)Cn2c(=O)n(Cc3ccc4c(c3)OCO4)c(=O)c3ccccc32)c(C)c1 the results were G9a inh inactive and VDR inhibitor inactive.
Screening CCOC(=O)C1(Cc2cccc(Cl)c2)CCCN(C(=O)c2cnn(CC)c2)C1 (configuration not stated) returned PLK1 PBD inh inactive, G9a inh 25µM, MmCpn inh inactive, VDR inhibitor inactive, Sfp PPTase inh inactive and CCT modulator inactive.
Screening O=C(c1ccc(Cl)cc1)N1CCC(c2nc3ccccc3o2)CC1 returned G9a inh inactive and VDR inhibitor inactive.
c1cc2cn[nH]c2cc1NC1CCCCCC1 was read as PLK1 PBD inh inconclusive, G9a inh 4.5µM, MmCpn inh inactive, VDR inhibitor inactive, Sfp PPTase inh 45µM and CCT modulator inactive.
COc1ccc2c(c1)c1c(c(=O)n(Cc3ccccc3)c(=O)n1CC(=O)NCc1ccc(C)cc1)n2C was read as G9a inh inactive and VDR inhibitor inactive.
`Cc1ccc(NC(=O)Cn2c(=O)n(CCCCC(=O)NCCc3ccccc3)c(=O)c3ccccc32)cc1` gave G9a inh inactive and VDR inhibitor inactive.
Screening COc1ccc(C(=O)NC(=S)N2CCOCC2)cc1[N+](=O)[O-] returned PLK1 PBD inh inactive, G9a inh 35µM, MmCpn inh inactive, VDR inhibitor inactive, Sfp PPTase inh inactive and CCT modulator inactive.
For CCN(CC)c1ccc(CN(C(=O)c2ccco2)C2CCS(=O)(=O)C2)cc1 (configuration not stated) the results were PLK1 PBD inh inactive, G9a inh 44.7µM, MmCpn inh inactive, VDR inhibitor inactive, Sfp PPTase inh inactive and CCT modulator inactive.
Screening COc1ccc2c(c1)CCc1sc(NC(=O)c3cccc(Br)c3)nc1-2 returned G9a inh 10µM and VDR inhibitor inactive.
Screening CC1(C)Cc2ccccc2C(/C(=N\Nc2cccc(Cl)c2)C(N)=O)=N1 returned PLK1 PBD inh inactive, G9a inh inconclusive, MmCpn inh inactive, VDR inhibitor inactive, Sfp PPTase inh inactive and CCT modulator inactive.
Screening CCN(CC)CCN1C(=O)C(=O)/C(=C(/O)c2ccncc2)C1c1ccccc1 (configuration not stated) returned PLK1 PBD inh inactive, G9a inh 50µM, MmCpn inh inactive, VDR inhibitor inactive, Sfp PPTase inh inactive and CCT modulator inactive.
